# POLB inh: blocks human DNA polymerase beta activity; Pol beta primer extension/strand displacement, fluorescence kinetic; actives 1.3% (n = 340,000); AID 485314; Potency, µM (highest dose often 114 µM), for inactives: at the top dose activity change, negative = inhibition, actives largely listed as inhibitors; further: potency means the concentration at half of the fitted maximal effect; on the % scale 0 is the no-effect control and ±100 the full control effect
#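 10 nM enzyme + cpd, 15 min RT; start with substrate 50 nM final; read 0 min and after 10 min RT. Corrected, normalized data; 4-parameter Hill curve fit.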
# WRN helicase inh: blocks human WRN helicase; actives 0.46% (n = 360,000); WRN helicase unwinding, fluorescent forked duplex, kinetic; Q14191; Potency, µM (doses to about 114 µM), without a hit: top-dose activity change, negative = inhibition, actives largely listed as inhibitors; further: potency means the concentration at half of the fitted maximal effect; on the % scale 0 is the no-effect control and ±100 the full control effect; nearly all actives have a fitted effect of over 55% in size
#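 WRN at 20 nM final was preincubated with compound for 15 min at room temperature; reaction started with 100 nM forked duplex oligonucleotide carrying fluorophore and quencher plus 2 mM ATP (final). Unwinding followed kinetically by red fluorescence (ex 525/em 598 nm).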
# Pol kappa inh: blocks human DNA polymerase kappa activity; Q9UBT6; actives 0.53% (n = 400,000); purified Pol kappa, fluorescent DNA synthesis assay, 10 min; AID 588579; Potency, µM (top dose mostly 107 µM), without a hit: at the top dose activity, negative = inhibition, hits mostly inhibitors; further: potency means the concentration at half of the fitted maximal effect; on the % scale 0 is the no-effect control and ±100 the full control effect
#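 Kinetic fluorescence screen: compound preincubated 15 min RT with 10 nM enzyme; 50 nM substrate (final) initiates; reads at 0/10 min.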
# PI5P4Ka inh: blocks human PI5P4K alpha kinase activity; P48426; PI5P4Kalpha enzyme, ADP-Glo luminescence, 60 min; active compounds read low; max response, %; actives 1.2% (n = 330,000); AID 652105; active means max response of -50% or lower; inconclusive means between -30% and -50%; inactive means -30% or higher; further: value at the top dose of about 77 µM; on the % scale 0 is the no-effect control and ±100 the full control effect
#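 Controls without substrate or without enzyme flank wells where PI5P4Kalpha converts substrate using 5 microM ATP (final). Incubation lasts 60 minutes at room temperature; ADP formed is read by ADP-Glo luminescence.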
# Pol eta inh: DNA polymerase eta (human) inhibition; Q9Y253; recombinant Pol eta, fluorescent DNA replication assay; Potency, µM (highest dose often 114 µM), inactives show at the highest dose activity change, negative = inhibition, hits mostly inhibitors; actives 1.2% (n = 390,000); AID 588591; further: potency means the concentration at half of the fitted maximal effect; on the % scale 0 is the no-effect control and ±100 the full control effect
#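 Fluorescent replication assay: 50 nM final substrate added after a 15 min room-temperature compound preincubation with 10 nM enzyme. Signal taken at 0 min and again at 10 min.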
# POLI inh: DNA polymerase iota (human) inhibition; Potency, µM (highest dose often 115 µM), inactives show top-dose activity, negative = inhibition, hits mostly inhibitors; Pol iota fluorescent replication assay, 10 min; Q9UNA4; actives 1% (n = 390,000); further: potency means the concentration at half of the fitted maximal effect
# Target sequence (Q9UNA4 whole entry, looked up): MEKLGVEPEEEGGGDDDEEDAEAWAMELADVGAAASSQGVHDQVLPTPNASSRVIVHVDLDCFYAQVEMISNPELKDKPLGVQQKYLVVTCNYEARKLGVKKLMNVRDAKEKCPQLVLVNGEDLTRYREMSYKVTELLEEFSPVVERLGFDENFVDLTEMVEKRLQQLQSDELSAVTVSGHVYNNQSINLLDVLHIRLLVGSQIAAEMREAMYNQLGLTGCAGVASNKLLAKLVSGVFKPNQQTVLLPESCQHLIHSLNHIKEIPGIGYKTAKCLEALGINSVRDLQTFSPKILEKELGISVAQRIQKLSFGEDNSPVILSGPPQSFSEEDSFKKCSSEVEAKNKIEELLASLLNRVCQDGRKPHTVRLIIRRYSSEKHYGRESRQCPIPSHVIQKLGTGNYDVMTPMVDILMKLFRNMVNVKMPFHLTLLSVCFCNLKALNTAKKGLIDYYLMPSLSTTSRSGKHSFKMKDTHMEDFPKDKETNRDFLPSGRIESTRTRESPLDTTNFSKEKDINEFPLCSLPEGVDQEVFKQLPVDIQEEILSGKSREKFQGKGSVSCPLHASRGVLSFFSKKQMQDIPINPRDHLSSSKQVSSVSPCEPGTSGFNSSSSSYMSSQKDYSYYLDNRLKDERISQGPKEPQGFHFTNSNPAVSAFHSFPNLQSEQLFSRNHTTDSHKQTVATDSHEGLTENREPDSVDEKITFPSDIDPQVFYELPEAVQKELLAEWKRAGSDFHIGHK
#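 Pol iota at 10 nM preincubated 15 min with compounds at room temperature; reaction started with fluorescent substrate, 50 nM final. Fluorescence read kinetically at 0 and 10 min; buffer-only wells as negative control.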
# * = called active by the depositor; ? = inconclusive; / = no result given; [ ] = dose if it differs, or a comment. This is a sample that favours compounds with a hit; in the whole collection about 2.8% have one here. Unless noted, the call rests on the fitted dose curve; in most records, active means well fitted curve in the direction sought with a large enough effect; inconclusive means small, poorly fitted or top-dose-only effect, or another doubt; inactive means no such curve, though single readings can be large; an effect the other way counts as inactive or inconclusive.
SMILES,POLB inh,WRN helicase inh,Pol kappa inh,PI5P4Ka inh,Pol eta inh,POLI inh
Cc1ccc(NCC(O)Cn2cnc3c2c(=O)n(C)c(=O)n3C)cc1 (centres undefined),12.6µM*,-9.3%,-11.5%,6.6,5.9%,194.5%
CCOC(=O)c1c(C)[nH]c(C)c1C(=O)COC(=O)c1ccc([N+](=O)[O-])s1,/,-4.1%[11.6 µM],79.4µM*,-29.2,22.4µM*,10µM*
COc1cccc(-c2cnc(C(O)c3ccc(OC)c(F)c3)[nH]2)c1 (centres undefined),/,3.0%,/,-7.6,/,/
COc1cc2c(cc1OC)CN(Cc1nc3ccsc3c(=O)[nH]1)CC2,?,-34.7%,?,-25.9,17.8µM*,?
COc1cc(N=Nc2ccc(Br)cc2)cc(C=O)c1O,/,-1.4%,/,?,?,/
O=C(c1ccc(COc2ccc(Cl)cc2Cl)o1)N1CCCC1,13.2%,-26.3%,-7.7%,0.6,-5.8%,13.1%
O=S1(=O)C2CC3CCC2(CN1Cc1cccc(F)c1)O3 (centres undefined),/,/,3.9%,/,/,8.6%
CCS(=O)(=O)c1ccc2oc(SCC(=O)c3ccco3)nc2c1,-0.4%,-22.8%,-11.1%,-19.2,15.8µM*,?
O=C1CSc2ccc(S(=O)(=O)NCc3ccccc3Cl)cc2N1,14.5%,-6.3%,-17.1%,-0.8,?,25.3%
COC(=O)/C=C1\S/C(=N\N=C\CC(=O)OC)NC1=O,-37.0%,?,39.8µM*,-19.8,?,17.8µM*
COC(=O)c1sc(N)c(C(=O)OC)c1COC(=O)CNS(=O)(=O)c1ccc(C)c(C)c1,?,-0.6%,-7.4%,-9.7,-8.9%,-1.1%
Cc1ccc(CSC2=NS(=O)(=O)c3ccccc32)cc1,/,/,-12.2%,/,/,?
O=C(COC(=O)c1ccccc1SCC(=O)NC1CCS(=O)(=O)C1)NC1CCS(=O)(=O)C1 (centres undefined),-17.9%,8.1%,-1.1%,4.1,-17.5%,70.5%
N=C1S/C(=C\c2cn[nH]c2-c2ccc(F)cc2)C(=O)N1c1ccccc1F,5.1%,-6.9%,-0.5%,-69.8*,-9.2%,124.4%
CCOc1ccc(NC2=CC(=O)C(=O)c3ccccc32)cc1,/,-15.3%,-3.6%,-2.4,39.8µM*,35.5µM*
COc1ccc(-n2c(C)cc(/C=C3\SC(=S)NC3=O)c2C)cc1,-3.3%,-9.1%,-17.2%,?,?,-27.8%
Nc1nc(-c2ccco2)c(-c2ccco2)s1,?,-34.0%,-12.9%,?,?,?
CC1CCN(c2oc(-c3ccc(OCc4ccccc4Cl)cc3)nc2C#N)CC1,/,/,-7.0%,/,/,16.8%
CCOc1ccc(-c2nc(S(=O)(=O)c3ccccc3)c(NC)o2)cc1,6.6%,-7.2%,-3.2%,-2.8,-9.4%,-1.5%
O=c1cc(-c2ccccc2)[nH]n1-c1ccccc1,/,-0.9%,6.5%,-0.1,-14.3%,?
COC(=O)C1=CO[C@@H](O[C@@H]2OC(CO)[C@@H](O)[C@@H](O)[C@@H]2O)C2C1CC[C@]2(C)O (some centres undefined),/,-0.8%,-1.8%,10.7,-15.6%,21.8%
CCOC(=O)Cc1ccc(NC(=O)NC(C)c2c(-n3cccc3)sc(C)c2C)cc1 (centres undefined),-1.0%,/,-1.7%,/,/,-9.4%
COc1ccc(S(=O)(=O)/N=C2\C=C(Nc3ccc(O)cc3)C(=O)c3ccccc32)cc1,-23.5%,-0.3%[11.6 µM],-15.2%,-16.1,?,?
C#CCOCCOCCOCCNc1nc(N2CCN(C(=O)CCCCCCCCCCNC(=O)[C@H](CCCCN)n3cc(CCO)nn3)CC2)nc(N2CCN(C(=O)CCCCCCCCCCNC(=O)[C@H](CCCN=C(N)N)n3cc(C[C@@H](C)CC)nn3)CC2)n1,/,35.5µM*,?,-65.7*,79.4µM*,?
COc1cc(C2CC(=O)Nc3cc4c(cc32)OCCO4)cc(Br)c1OC (centres undefined),8.1%,/,7.9%,/,1.0%,11.8%
SMILES,POLB inh,WRN helicase inh,Pol kappa inh,PI5P4Ka inh,Pol eta inh,POLI inh
Cc1c(-c2ccc(Cl)cc2)oc(=O)c2c(N)n(-c3ccccc3)nc12,12.6µM*,-32.5%,-13.2%,15.3,?,-3.7%
O=C(COC(=O)/C=C/c1ccco1)NCc1ccccc1,?,1.7%,-10.7%,2.9,-12.3%,170.8%
Cc1cc(C)c2c(=O)n(CC(=O)Nc3cccc(Cl)c3C)sc2n1,-8.7%,1.7%,-1.8%,-87.0*,7.4%,?
CCOC(=O)C1CCN(C(=O)Nc2ccc3c(c2)nc(C)n3C)CC1,-1.7%,-0.3%,-1.7%,/,-6.2%,15.8%
C=CCN(c1ccccc1)S(=O)(=O)c1cccc(C(=O)NNC(=O)c2ccccc2O)c1,/,-24.1%,-10.2%,-55.6*,2.3%,13.4%
COc1cc(Nc2c3ccccc3nc3ccccc23)cc(OC)c1OC,14.1µM*,-20.7%,-5.7%,-7.6,-7.1%,?
Cc1c(C(=O)NCc2cccc(Br)c2)oc2ccc3c(c12)C(=O)CC(C)(C)O3,7.8%,/,?,/,/,79.4µM*
Cc1cc(/C=C2\SC(=S)NC2=O)c(C)n1-c1ccccc1,?,-29.5%,?,-82.6*,50.1µM*,?
COc1ccc(CN2CCC(Oc3cc(C(=O)NC4CC4)ccc3OC)CC2)c(O)c1,2.6%,-3.8%[11.6 µM],?,7.0,-5.5%,79.4µM*
Cc1ccc(C)c(CN2C(=O)c3ccccc3S(=O)c3ccc(C(=O)NCCc4ccc(Cl)cc4)cc32)c1 (centres undefined),19.9%,/,-9.2%,/,-14.1%,-11.2%
COc1cc([N+](=O)[O-])cc(/C=N/NC(=O)c2ccc(NC(=O)c3ccc(C)cc3)cc2)c1O,-22.8%,-2.8%,-7.2%,-61.8*,-18.4%,78.2%
COc1ccc([N+](=O)[O-])cc1C(=O)Nc1ccc(Cc2ccncc2)cc1,11.2µM*,-0.5%,-10.6%,-2.5,3.8%,7.7%
Cc1ccc(S(=O)(=O)NN2C(=O)/C(=C/c3cccs3)SC2=S)cc1,0.2%,-7.5%,-12.1%,-59.3*,-3.1%,-9.6%
C[C@H](CO)N1C[C@H](C)[C@@H](CN(C)Cc2ccc(Cl)c(Cl)c2)Oc2c(NS(=O)(=O)c3cccs3)cccc2C1=O,/,-1.3%,-17.2%,3.4,?,4.7%
NC(=O)N/N=C/c1c(O)ccc2oc3c(c12)CCCC3,2.7%,-4.5%,-2.2%,-11.7,-16.1%,51.5%
CC(=O)N1CCCc2cc(S(=O)(=O)N3CCCC(C(=O)Nc4cccc(Cl)c4C)C3)ccc21 (centres undefined),2.5%,/,-0.8%[60.1 µM],/,9.7%,2.5%
O=C(C[n+]1ccc(C(=O)N/N=C/c2ccc(O)cc2)cc1)c1ccccc1,56.2µM*,-23.3%,-13.0%,4.3,?,37.7%
